The values below come from PubChem BioAssay (NCATS).

Experiment [1] can be described thus: Drug repurposing screens with cells derived from glioblastoma tumor samples (AID 1345199). Note: nearly all actives have a fitted effect of over 40% in size. Conditions: GBM patient neurospheres viability, ATP luminescence, 48 h. The essentials: (§1)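 Primary testing used CD133+ neurospheres from four GBM patients, seven concentrations, 48 h exposure and ATP-based viability; confirmation added three slower-growing patient lines.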

For experiment [2], the system named is astro (control astrocytes). The experiment is described as above. Conditions: viability, ATP luminescence, 48 h; series mostly up to 45.9 µM. The essentials:
as §1

Where [3] appears, read: at 45.9 µM (top of the series), tumour line B.
[4] abbreviates: at 45.9 µM (top of the series), tumour line D.
Where [5] appears, read: at 46 µM (top of the series), tumour line A.
[6] abbreviates: at 46.1 µM (top of the series), tumour line C.

Inconclusive results are not listed. Values without a mark were called inactive. The source made the active and inactive calls. Calls come from the whole dose curve; as a rule, active = well fitted inhibition curve with a large enough effect; inconclusive = small, poorly fitted or top-dose-only effect; inactive = flat fitted curve, though single readings scatter.
% is set by controls: 0 for no effect and ±100 for the full control effect; potency is the fitted concentration of half-maximal effect.

Regarding `COC1=C(OC)C(=O)C(C/C=C(\C)CC/C=C(\C)CC/C=C(\C)CC/C=C(\C)CC/C=C(\C)CC/C=C(\C)CC/C=C(\C)CC/C=C(\C)CC/C=C(\C)CCC=C(C)C)=C(C)C1=O`, the activity, negative = cell killing was 2.27% in experiment [1] (setting [3]), -1.65% in experiment [1] (setting [4]), -4.78% in experiment [1] (setting [5]) and 7.72% in experiment [1] (setting [6]). Further, in experiment [2], the Potency entry was “inactive”.

Consider `CS(=O)(=O)OCC(O)C(O)COS(C)(=O)=O` (stereo not given), for which the activity, negative = cell killing was -10.6% in experiment [1] (setting [3]), -10.3% in experiment [1] (setting [4]), -29.4% in experiment [1] (setting [5]) and -1.32% in experiment [1] (setting [6]). The Potency result in experiment [2] is “inactive”.

`CC(C)(C)NCC(O)CSc1nc(-c2ccc(C(N)=O)s2)cs1` (stereo not given): the activity, negative = cell killing in experiment [1] (setting [3]) was -20.2%; in experiment [1] (setting [4]), -9.92%; in experiment [1] (setting [6]), -12.2%. For the same molecule, the Potency in experiment [1] (tumour line A) is 17.8 µM (active). Further, the Potency entry in experiment [2] is “inactive”.

For `C[C@@H]1C/C=C/C=C/C=C/C=C/[C@H](O[C@@H]2O[C@H](C)[C@@H](O)[C@H](N)[C@@H]2O)C[C@@H]2O[C@](O)(C[C@@H](O)C[C@H]3O[C@@H]3/C=C/C(=O)O1)C[C@H](O)[C@H]2C(=O)O`, the activity, negative = cell killing in experiment [1] (setting [3]) is -13.9%; in experiment [1] (setting [4]), -5.09%; in experiment [1] (setting [5]), -20.3%; in experiment [1] (setting [6]) it was -13.5%. Further, in experiment [2], the Potency result was “inactive”.

As for `COc1ccc(/C=C/C(=O)OCCC(C)C)cc1`, the activity, negative = cell killing was 1.41% in experiment [1] (setting [3]), -11.4% in experiment [1] (setting [4]), 4.4% in experiment [1] (setting [5]) and -1.14% in experiment [1] (setting [6]). In experiment [2], the Potency entry was “inactive”.

In the case of `O=C(OC[C@H]1O[C@@H](OC(=O)c2cc(O)c(O)c(OC(=O)c3cc(O)c(O)c(O)c3)c2)[C@H](OC(=O)c2cc(O)c(O)c(OC(=O)c3cc(O)c(O)c(O)c3)c2)[C@@H](OC(=O)c2cc(O)c(O)c(OC(=O)c3cc(O)c(O)c(O)c3)c2)[C@@H]1OC(=O)c1cc(O)c(O)c(OC(=O)c2cc(O)c(O)c(O)c2)c1)c1cc(O)c(O)c(OC(=O)c2cc(O)c(O)c(O)c2)c1`, in experiment [1] (setting [6]), the activity, negative = cell killing was -14.4%. Besides, the Potency in experiment [1] (tumour line A) was 15.8 µM (active); in experiment [1] (tumour line B) it was 22.4 µM (active); in experiment [1] (tumour line D) it was 17.8 µM (active); in experiment [2] it was 2.82 µM (active).

Regarding `CC(C)c1ncc([N+](=O)[O-])n1C`, the activity, negative = cell killing was -8.02% in experiment [1] (setting [3]), -13.9% in experiment [1] (setting [4]), -13.9% in experiment [1] (setting [5]) and -14.5% in experiment [1] (setting [6]). Besides, the Potency result in experiment [2] was “inactive”.

Regarding `CCOC(=O)[C@@H](N)CS`, the activity, negative = cell killing in experiment [1] (setting [3]) was -8.18%; in experiment [1] (setting [4]), -11.2%; in experiment [1] (setting [5]), -24.4%; in experiment [1] (setting [6]), 1.04%. In addition, the Potency result in experiment [2] is “inactive”.

`CC[C@H](C)[C@@H]1NC(=O)[C@H](Cc2ccc(O)cc2)NC(=O)[C@@H](N)CSSC[C@@H](C(=O)N2CCC[C@H]2C(=O)N[C@@H](CC(C)C)C(=O)NCC(N)=O)NC(=O)[C@H](CC(N)=O)NC(=O)[C@H](CCC(N)=O)NC1=O`: the activity, negative = cell killing in experiment [1] (setting [3]) is -4.51%; in experiment [1] (setting [4]), -1.96%; in experiment [1] (setting [5]) it was -11.4%; in experiment [1] (setting [6]), -6.16%. Besides, the Potency entry in experiment [2] is “inactive”.

In the case of `C[C@H](N)C(=O)N[C@@H](C)P(=O)(O)O`, the activity, negative = cell killing is -6.14% in experiment [1] (setting [3]), -11.2% in experiment [1] (setting [4]), -15.6% in experiment [1] (setting [5]) and -19.1% in experiment [1] (setting [6]). In addition, the Potency result in experiment [2] is “inactive”.

On to `O=C1CCC(c2ccccc2)(C2CCN(Cc3ccccc3)CC2)C(=O)N1` (stereo not given), for which the values for the activity, negative = cell killing in experiment [1] (setting [3]), in experiment [1] (setting [4]) and in experiment [1] (setting [6]) were -26.8%, -22.6% and -22.6%, respectively. The Potency in experiment [1] (tumour line A) was 11.2 µM (active). In experiment [2], the Potency result was “inactive”.

With `CC(=O)[C@@]1(O)CC[C@H]2[C@@H]3C=C(Cl)C4=CC(=O)[C@@H]5C[C@@H]5[C@]4(C)[C@H]3CC[C@@]21C`, the activity, negative = cell killing in experiment [1] (setting [3]) was -14.4%; in experiment [1] (setting [4]) it was -9.17%; in experiment [1] (setting [5]), -35.1%; in experiment [1] (setting [6]), -13.6%. Further, the Potency entry in experiment [2] was “inactive”.

On to `Nc1nc(/C(=C/CC(=O)O)C(=O)N[C@@H]2C(=O)N3C(C(=O)O)=CCS[C@H]23)cs1`, for which the activity, negative = cell killing was -0.0909% in experiment [1] (setting [3]), -11.4% in experiment [1] (setting [4]), 12.2% in experiment [1] (setting [5]) and 20.6% in experiment [1] (setting [6]). Moreover, the Potency result in experiment [2] was “inactive”.

Consider `CC(C)=CCC/C(C)=C/CC/C(C)=C/CC/C=C(\C)CC/C=C(\C)CCC=C(C)C`, for which the activity, negative = cell killing in experiment [1] (setting [3]) is 2.98%; in experiment [1] (setting [4]) it was -28.8%; in experiment [1] (setting [5]) it was -32.1%; in experiment [1] (setting [6]), -15.4%. The Potency entry in experiment [2] was “inactive”.

As to `OCCCNc1ccccc1`, the activity, negative = cell killing was 1.67% in experiment [1] (setting [3]), -0.692% in experiment [1] (setting [4]), -52.2% in experiment [1] (setting [5]) and -9.32% in experiment [1] (setting [6]). Besides, the Potency result in experiment [2] is “inactive”.

For `CCCOC(=O)c1ccccc1O`, the activity, negative = cell killing in experiment [1] (setting [3]) was -5.91%; in experiment [1] (setting [4]), 2.55%; in experiment [1] (setting [5]) it was -23.3%; in experiment [1] (setting [6]), -5.92%. For the same molecule, the Potency entry in experiment [2] is “inactive”.

On to `CN[C@@H]1[C@H](O[C@H]2[C@H](O[C@H]3[C@H](O)[C@@H](O)[C@H](N=C(N)N)[C@@H](O)[C@@H]3N=C(N)N)O[C@@H](C)[C@]2(O)C=O)O[C@@H](CO)[C@H](O)[C@H]1O`, for which the activity, negative = cell killing in experiment [1] (setting [3]) is 1.28%; in experiment [1] (setting [4]), -18.9%; in experiment [1] (setting [5]), -12%; in experiment [1] (setting [6]), -1.08%. The Potency result in experiment [2] is “inactive”.

Take `CC(=O)OCC1=C(C(=O)O)N2C(=O)[C@@H](NC(=O)Cc3ccccc3)[C@H]2SC1`: the activity, negative = cell killing in experiment [1] (setting [3]) is -6.43%; in experiment [1] (setting [4]) it was -15.2%; in experiment [1] (setting [5]), -28.6%; in experiment [1] (setting [6]), -24%. Besides, the Potency result in experiment [2] is “inactive”.

Consider `CCCCC[C@H](O)/C=C/[C@@H]1[C@H]2C/C(=C/CCCC(=O)O)O[C@H]2C[C@H]1O`, for which the activity, negative = cell killing in experiment [1] (setting [3]) is -2.96%; in experiment [1] (setting [4]), 0.816%; in experiment [1] (setting [5]), -14.4%; in experiment [1] (setting [6]) it was -18.7%. In experiment [2], the Potency result is “inactive”.

On to `FCOC(C(F)(F)F)C(F)(F)F`, for which the activity, negative = cell killing in experiment [1] (setting [3]) was -14%; in experiment [1] (setting [4]), -24.3%; in experiment [1] (setting [5]), -28%; in experiment [1] (setting [6]), -24.9%. The Potency result in experiment [2] was “inactive”.
